Laboratory results taken from PubChem BioAssay (NCI).
Values joined by “and” are separate entries in the source; they are usually repeats but may differ in a detail not shown here. Equal values may be shown once. About 83,000 compounds went through this panel and 20% of them were active in at least one assay; those are over-represented in the sample as a whole.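 In brief: 96-well plates, 48 h treatment, single concentration, percent growth endpoint.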 A number with no mark means an inactive call. Active and inactive are the calls of the source. How the source made its calls: active means growth percent below 10; inactive means the rest.

How the values were obtained:
Test in all cases: NCI-60 one-dose screen, 48 h (100 = growth as untreated, 0 = no growth, -100 = all killed)
Settings in all cases: 10 µM unless noted
SK-MEL-2 melanoma = test system: SK-MEL-2 melanoma
EKVX NSCLC = test system: EKVX NSCLC
SN12C renal = test system: SN12C renal
UO-31 renal = test system: UO-31 renal
TK-10 renal = test system: TK-10 renal
ACHN renal = test system: ACHN renal
CAKI-1 renal = test system: CAKI-1 renal
A498 renal = test system: A498 renal
HL-60(TB) leukemia = test system: HL-60(TB) leukemia
MOLT-4 leukemia = test system: MOLT-4 leukemia
SR leukemia = test system: SR leukemia
RPMI-8226 leukemia = test system: RPMI-8226 leukemia
OVCAR-4 ovarian = test system: OVCAR-4 ovarian
SK-OV-3 ovarian = test system: SK-OV-3 ovarian
IGROV1 ovarian = test system: IGROV1 ovarian
OVCAR-3 ovarian = test system: OVCAR-3 ovarian
HS 578T breast = test system: HS 578T breast
CCRF-CEM leukemia = test system: CCRF-CEM leukemia
OVCAR-5 ovarian = test system: OVCAR-5 ovarian
OVCAR-8 ovarian = test system: OVCAR-8 ovarian

Compound	growth (SK-MEL-2 melanoma)	growth (EKVX NSCLC)	growth (SN12C renal)	growth (UO-31 renal)	growth (TK-10 renal)	growth (ACHN renal)	growth (CAKI-1 renal)	growth (A498 renal)	growth (HL-60(TB) leukemia)	growth (MOLT-4 leukemia)	growth (SR leukemia)	growth (RPMI-8226 leukemia)	growth (OVCAR-4 ovarian)	growth (SK-OV-3 ovarian)	growth (IGROV1 ovarian)	growth (OVCAR-3 ovarian)	growth (HS 578T breast)	growth (CCRF-CEM leukemia)	growth (OVCAR-5 ovarian)	growth (OVCAR-8 ovarian)
COc1c(O)cc2c(c1OC)-c1ccc(SC)c(=O)cc1C(NC(C)=O)CC2 (centres undefined)	59.8%	41.9%	48.7%	16.2%	48.7%	3.04% (active)	19.3%	7.2% (active)	-32.6% (active)	9.41% (active)	5.8% (active)	0.467% (active)	16.8%	35.2%	-44.2% (active)	-34.3% (active)	16%			
O=C(Cc1ccccc1)c1ccccc1	110%	103%	106%	90.2%	95.5%	107%	101%	63.6%		107%	100%	85.4%	99.3%	113%	110%	106%		7.63% (active)	108%	
O=C(O)c1cc([N+](=O)[O-])cc([N+](=O)[O-])c1	87.1%	104%	97.5%	92%	96.9%	105%	93.8%	92.6%			120%	101%	109%	94.9%	132%	102%	98.1%	80.6%	104%	89.6%
Cc1cc[c-]cc1.Fc1c[c-]c(-c2ccccn2)c(F)c1.N#CCC[PH+](CCC#N)c1ccccc1.[Pt+2]	59.4%	56.8%	23.9%	24.7%	106%	6.91% (active)	14.8%	52.3%		5.29% (active)	7.03% (active)	14.6%	42.1%	108%	30.2%	28.5%		10%	64.9%	40.7%
O=c1[nH]c(=O)n(Cl)c(=O)n1Cl	114% and 96.7%	107% and 101%	94.2% and 108%	84.3% and 86.7%	115% and 117%	109% and 107%	101% and 108%	106% and 127%	110% and 115%	113% and 104%	102% and 113%		115% and 109%		124% and 96.9%	111% and 110%	106% and 99.9%		102% and 96.2%	103% and 108%
CC[C@H](C)[C@H](NC(=O)[C@H]1CCCCN1C)C(=O)N(C)[C@H](CCc1nc(C(=O)N[C@@H](Cc2ccccc2)C[C@H](C)C(=O)O)cs1)C(C)C	32.3%	47.7%	46.8%	49%	49.4%	47%	51.2%	-7.5% (active)		20.4%	18.6%	25.2%	43.8%	12.3%		-4.67% (active)	27.7%		46.8%	15.8%
